From PubChem BioAssay (NCATS)
Results filed as inconclusive are left out. Calls of active or inactive are those of the source. Calls follow the shape of the dose curve; as a rule, active = well fitted curve in the direction sought with a large enough effect; inconclusive = small, poorly fitted or top-dose-only effect, or another doubt; inactive = no such curve, though single readings can be large; an effect the other way counts as inactive or inconclusive.

Tests used:
Hek293T = test: Primary qHTS to identify gynecologic anti-cancer compounds using libraries of approved drugs and bioactive compounds (AID 1345084); details: Gynecologic cancer cell panel viability, ATPlite luminescence, 48 h, control line for the selectivity index; series mostly up to 57.5 µM; also: nearly all actives have a fitted effect of over 55% in size
Method in brief: (§1)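 48 h compound exposure at 37 C, 5% CO2; five-point qHTS. ATPlite luminescence readout of cell ATP.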

JEG-3 = test: as above; details: Gynecologic cancer cell panel viability, ATPlite luminescence, 48 h; series mostly up to 57.5 µM
Method in brief: as §1

OV90 = test: as above; details: Gynecologic cancer cell panel viability, ATPlite luminescence, 48 h; series mostly up to 57.5 µM
Method in brief: as §1

PA-1 = test: as above; details: Gynecologic cancer cell panel viability, ATPlite luminescence, 48 h; series mostly up to 57.5 µM
Method in brief: as §1

SKOV3 = test: as above; details: Gynecologic cancer cell panel viability, ATPlite luminescence, 48 h; series mostly up to 57.5 µM
Method in brief: as §1

Tov-21-G = test: as above; details: Gynecologic cancer cell panel viability, ATPlite luminescence, 48 h; series mostly up to 57.5 µM
Method in brief: as §1

Tov112D = test: as above; details: Gynecologic cancer cell panel viability, ATPlite luminescence, 48 h; series mostly up to 57.5 µM
Method in brief: as §1

[1] = Drug repurposing screens with cells derived from glioblastoma tumor samples (AID 1345199); details: GBM patient neurospheres viability, ATP luminescence, 48 h; also: nearly all actives have a fitted effect of over 40% in size
Method in brief: (§2)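 Primary testing used CD133+ neurospheres from four GBM patients, seven concentrations, 48 h exposure and ATP-based viability; confirmation added three slower-growing patient lines.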

astro = test: as above; details: viability, ATP luminescence, 48 h; series mostly up to 45.9 µM
Method in brief: as §2

[2] = at 45.9 µM (top of the series), tumour line B
[3] = at 45.9 µM (top of the series), tumour line D
[4] = at 46 µM (top of the series), tumour line A
[5] = at 46.1 µM (top of the series), tumour line C
% is scaled to controls: 0 for no effect and ±100 for the full control effect.

CC(=O)Nc1ccc(OC(=O)c2ccccc2OC(C)=O)cc1
inactive: Potency (Hek293T) | Potency (JEG-3) | Potency (OV90) | Potency (PA-1) | Potency (SKOV3) | Potency (Tov-21-G) | Potency (Tov112D) | activity, negative = cell killing [1, 2] -12.4% | activity, negative = cell killing [1, 3] -13.4% | activity, negative = cell killing [1, 4] -15.3% | activity, negative = cell killing [1, 5] -16.9% | Potency (astro)

Nc1ccc(S(=O)(=O)Nc2cnc3ccccc3n2)cc1
inactive: Potency (Hek293T) | Potency (JEG-3) | Potency (OV90) | Potency (PA-1) | Potency (SKOV3) | Potency (Tov-21-G) | Potency (Tov112D) | activity, negative = cell killing [1, 2] 0.475% | activity, negative = cell killing [1, 3] 3.34% | activity, negative = cell killing [1, 4] -15.8% | activity, negative = cell killing [1, 5] 4.45% | Potency (astro)

CN(C)CCN1C(=O)c2ccccc2N(C)c2ccccc21
inactive: Potency (Hek293T) | Potency (JEG-3) | Potency (OV90) | Potency (PA-1) | Potency (SKOV3) | Potency (Tov-21-G) | Potency (Tov112D) | activity, negative = cell killing [1, 2] -10.1% | activity, negative = cell killing [1, 3] -18.4% | activity, negative = cell killing [1, 5] 4.2% | Potency (astro)

NC1CCN(c2nc3c(cc2F)c(=O)c(C(=O)O)cn3-c2ccc(F)cc2F)C1 (stereo not given)
inactive: Potency (Hek293T) | Potency (JEG-3) | Potency (OV90) | Potency (PA-1) | Potency (SKOV3) | Potency (Tov-21-G) | Potency (Tov112D) | activity, negative = cell killing [1, 2] -3.86% | activity, negative = cell killing [1, 3] -30% | activity, negative = cell killing [1, 4] -29.1% | Potency (astro)

CCCCCCCCCCCCCCCC(=O)O
inactive: Potency (Hek293T) | Potency (JEG-3) | Potency (OV90) | Potency (PA-1) | Potency (SKOV3) | Potency (Tov-21-G) | Potency (Tov112D) | activity, negative = cell killing [1, 2] -2.37% | activity, negative = cell killing [1, 3] 1.78% | activity, negative = cell killing [1, 4] -27.9% | activity, negative = cell killing [1, 5] 2.94% | Potency (astro)

COc1cc(O)c(C(=O)c2ccccc2)cc1S(=O)(=O)O
inactive: Potency (Hek293T) | Potency (JEG-3) | Potency (OV90) | Potency (PA-1) | Potency (SKOV3) | Potency (Tov-21-G) | Potency (Tov112D) | activity, negative = cell killing [1, 2] -4.01% | activity, negative = cell killing [1, 3] -5.06% | activity, negative = cell killing [1, 4] -20.9% | activity, negative = cell killing [1, 5] 6.07% | Potency (astro)
